Reference: the supplement of paper PMC8975748
Structures can show the parent of a compound that is named as a salt.

test system: Saccharomyces cerevisiae BY4741 SeMeCo community; assay: z-score of subpopulation abundance vs DMSO median, subpopulation auxotrophic for HL; higher = larger share of this subpopulation than in DMSO controls; conditions: 10 µM; 24 h; SM minimal medium; subpopulation (auxotrophy): HL
Method in brief: (§1)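 Four plasmids, each restoring a single auxotrophy and encoding a distinct fluorescent protein, were carried by a Saccharomyces cerevisiae BY4741 community. After overnight growth to OD600 1.0 and dilution to 0.3, 70 µl per well was grown for 24 h in minimal SM medium on 384-well plates acoustically predosed with library drugs at 10 µM final. Following paraformaldehyde fixation, automated confocal microscopy was used, with single-auxotroph fluorescent strains defining thresholds and autofluorescence correction. Subpopulation abundance was then scored as a z-score against the vehicle-well median.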

Row | Compound | z-score of subpopulation abundance
1 | COc1cc(O)c(C(=O)Nc2nc(C(=O)NCCN(C(C)C)C(C)C)cs2)cc1OC [Acotiamide hydrochloride] | -0.16
2 | Cc1onc(-c2c(F)cccc2Cl)c1C(=O)N[C@@H]1C(=O)N2[C@@H]1SC(C)(C)[C@@H]2C(=O)O [Flucloxacillin sodium] | -0.43
3 | Cc1ncc([N+](=O)[O-])n1CC(O)CCl (centres undefined) [Ornidazole] | 0.53
4 | CC(C)c1c(C(=O)Nc2ccccc2)c(-c2ccccc2)c(-c2ccc(F)cc2)n1CC[C@@H](O)C[C@@H](O)CC(=O)O [Atorvastatin Calcium] | 6.43
5 | C[C@@H](O)[C@H]1C(=O)N2C(C(=O)[O-])=C(SC3Cn4cnc[n+]4C3)[C@H](C)[C@H]12 (some centres undefined) [Biapenem] | -0.48
6 | CO/N=C(\C(=O)N[C@@H]1C(=O)N2C(C(=O)OC(C)OC(C)=O)=C(COC(N)=O)CS[C@H]12)c1ccco1 (some centres undefined) [Cefuroxime axetil] | -0.54
7 | Cc1cc(=O)n(-c2ccccc2)n1C [Antipyrine] | -0.85
8 | Oc1c(Cl)cc(Cl)c2cccnc12 [Chloroxine] | 21.7
9 | CCOC(=O)C1=C(C)NC(C)=C(C(=O)OC)C1c1cccc(Cl)c1Cl (centres undefined) [Felodipine] | 4.71
10 | O=C1CCc2cc(OCCCCc3nnnn3C3CCCCC3)ccc2N1 [Cilostazol] | -0.05
11 | Cc1nnc(SCC2=C(C(=O)O)N3C(=O)[C@@H](NC(=O)Cn4cc(Cl)c(=O)c(Cl)c4)[C@H]3SC2)s1 [Cefazedone] | -1.2
12 | CS(=O)(=O)c1ccc([C@@H](O)[C@@H](CO)NC(=O)C(Cl)Cl)cc1 [Thiamphenicol] | -0.52
13 | O=c1cc(-c2ccc(O)c(O)c2)oc2cc(O)cc(O)c12 [Luteolin] | 0.22
14 | CC(=O)Oc1ccccc1C(=O)O [Aspirin] | 0.18
15 | Cc1noc(NS(=O)(=O)c2ccc(N)cc2)c1C [Sulfisoxazole] | 0.35
16 | O=C(NCCO[N+](=O)[O-])c1cccnc1 [Nicorandil] | -0.84
17 | O=C1C(CC[S+]([O-])c2ccccc2)C(=O)N(c2ccccc2)N1c1ccccc1 (racemic) [(+/-)-Sulfinpyrazone] | -0.17

Row | Compound | z-score of subpopulation abundance
18 | CCCCCCCCCC(=O)N[C@@H](Cc1c[nH]c2ccccc12)C(=O)N[C@H](CC(N)=O)C(=O)N[C@@H](CC(=O)O)C(=O)N[C@@H]1C(=O)NCC(=O)N[C@@H](CCCN)C(=O)N[C@@H](CC(=O)O)C(=O)N[C@H](C)C(=O)N[C@@H](CC(=O)O)C(=O)NCC(=O)N[C@H](CO)C(=O)N[C@@H]([C@H](C)CC(=O)O)C(=O)N[C@@H](CC(=O)c2ccccc2N)C(=O)O[C@@H]1C [Daptomycin] | 2.68
19 | CCn1cc(C(=O)O)c(=O)c2cc(F)c(N3CCN(C)CC3)cc21 [Pefloxacin Mesylate] | 0
20 | OCc1ccc(Cl)cc1Cl [2,4-dichlorobenzyl alcohol] | 0.12
21 | CN(C)CCC=C1c2ccccc2CCc2ccccc21 [Amitriptyline HCl] | -0.48
22 | COc1cc(C(C)=O)ccc1OCCCN1CCC(c2noc3cc(F)ccc23)CC1 [Iloperidone] | 0.55
23 | Cc1ccc(Sc2ccccc2N2CCNCC2)c(C)c1 | -0.11
24 | Nc1ccc(S(=O)(=O)Nc2ccccn2)cc1 [Sulfapyridine] | -0.68
25 | CN1CC(=O)N2[C@H](c3ccc4c(c3)OCO4)c3[nH]c4ccccc4c3C[C@@H]2C1=O [Tadalafil] | 1.24
26 | CCOC(=O)C1=C[C@@H](OC(CC)CC)[C@H](NC(C)=O)[C@@H](N)C1 [Oseltamivir Phosphate] | 0.28
27 | O=C(c1ccc(OCCN2CCCCC2)cc1)c1c(-c2ccc(O)cc2)sc2cc(O)ccc12 [Raloxifene HCl] | 0.66
28 | N#CC(c1ccc(Cl)cc1)c1c(Cl)cc(-n2ncc(=O)[nH]c2=O)cc1Cl (centres undefined) [Diclazuril] | -0.28
29 | O=C1NCC2(CCN(CCc3ccccc3)CC2)O1 [Fenspiride HCl] | 0.27
30 | CCCN[C@H]1CCc2nc(N)sc2C1 [Pramipexole dihydrochloride] | 0.19
31 | O=C(O)c1ccccc1O [Salicylic acid] | -0.19
32 | CCCOc1ccc(C(=O)OCCN(CC)CC)cc1N [Proparacaine HCl] | -0.68
33 | CCOc1ccc2ccccc2c1C(=O)N[C@@H]1C(=O)N2[C@@H]1SC(C)(C)[C@@H]2C(=O)O [Nafcillin Sodium] | -0.51
34 | CC(C)(O/N=C(\C(=O)N[C@@H]1C(=O)N2C(C(=O)[O-])=C(C[n+]3ccccc3)CS[C@H]12)c1csc(N)n1)C(=O)O [Ceftazidime] | 0.02

test system: Saccharomyces cerevisiae BY4741 SeMeCo community; assay: z-score of subpopulation abundance vs DMSO median, subpopulation auxotrophic for HLU; higher = larger share of this subpopulation than in DMSO controls; conditions: 10 µM; 24 h; SM minimal medium; subpopulation (auxotrophy): HLU
Method in brief: as §1

Row | Compound | z-score of subpopulation abundance
35 | COc1cc(O)c(C(=O)Nc2nc(C(=O)NCCN(C(C)C)C(C)C)cs2)cc1OC [Acotiamide hydrochloride] | 0.19
36 | Cc1onc(-c2c(F)cccc2Cl)c1C(=O)N[C@@H]1C(=O)N2[C@@H]1SC(C)(C)[C@@H]2C(=O)O [Flucloxacillin sodium] | -0.04
37 | Cc1ncc([N+](=O)[O-])n1CC(O)CCl (centres undefined) [Ornidazole] | -0.38
38 | OC(CCCN1CCCCC1)(c1ccccc1)c1ccccc1 [Diphenidol HCl] | -0.05
39 | Cc1ccccc1OCC(O)CO (centres undefined) [Mephenesin] | -0.38
40 | CC(C)c1c(C(=O)Nc2ccccc2)c(-c2ccccc2)c(-c2ccc(F)cc2)n1CC[C@@H](O)C[C@@H](O)CC(=O)O [Atorvastatin Calcium] | 8.01
41 | C[C@@H](O)[C@H]1C(=O)N2C(C(=O)[O-])=C(SC3Cn4cnc[n+]4C3)[C@H](C)[C@H]12 (some centres undefined) [Biapenem] | -1.25
42 | CO/N=C(\C(=O)N[C@@H]1C(=O)N2C(C(=O)OC(C)OC(C)=O)=C(COC(N)=O)CS[C@H]12)c1ccco1 (some centres undefined) [Cefuroxime axetil] | -0.22
43 | Cc1cc(=O)n(-c2ccccc2)n1C [Antipyrine] | -0.53
44 | Oc1c(Cl)cc(Cl)c2cccnc12 [Chloroxine] | 33.8
45 | CC1(C)CC[C@]2(C(=O)O)CC[C@]3(C)C(=CC[C@@H]4[C@@]5(C)CC[C@H](O)C(C)(C)[C@@H]5CC[C@]43C)[C@@H]2C1 [Oleanolic Acid] | 0.15
46 | CCOC(=O)C1=C(C)NC(C)=C(C(=O)OC)C1c1cccc(Cl)c1Cl (centres undefined) [Felodipine] | -3.41
47 | O=C1CCc2cc(OCCCCc3nnnn3C3CCCCC3)ccc2N1 [Cilostazol] | -0.44
48 | Cc1nnc(SCC2=C(C(=O)O)N3C(=O)[C@@H](NC(=O)Cn4cc(Cl)c(=O)c(Cl)c4)[C@H]3SC2)s1 [Cefazedone] | -1.4
49 | CS(=O)(=O)c1ccc([C@@H](O)[C@@H](CO)NC(=O)C(Cl)Cl)cc1 [Thiamphenicol] | -0.36
50 | O=C(O)CCNC(=O)c1ccccc1 [Betamipron] | -1
51 | O=c1cc(-c2ccc(O)c(O)c2)oc2cc(O)cc(O)c12 [Luteolin] | 0.05
52 | CN1C[C@@H]2C[C@H]1CN2c1cc2c(cc1F)c(=O)c(C(=O)O)cn2C1CC1 [Danofloxacin Mesylate] | 0.21
53 | CC(=O)Oc1ccccc1C(=O)O [Aspirin] | -0.85
54 | Cc1noc(NS(=O)(=O)c2ccc(N)cc2)c1C [Sulfisoxazole] | 0.89

Row | Compound | z-score of subpopulation abundance
55 | O=C(NCCO[N+](=O)[O-])c1cccnc1 [Nicorandil] | 0.08
56 | O=C1C(CC[S+]([O-])c2ccccc2)C(=O)N(c2ccccc2)N1c1ccccc1 (racemic) [(+/-)-Sulfinpyrazone] | 0.61
57 | CCCCCCCCCC(=O)N[C@@H](Cc1c[nH]c2ccccc12)C(=O)N[C@H](CC(N)=O)C(=O)N[C@@H](CC(=O)O)C(=O)N[C@@H]1C(=O)NCC(=O)N[C@@H](CCCN)C(=O)N[C@@H](CC(=O)O)C(=O)N[C@H](C)C(=O)N[C@@H](CC(=O)O)C(=O)NCC(=O)N[C@H](CO)C(=O)N[C@@H]([C@H](C)CC(=O)O)C(=O)N[C@@H](CC(=O)c2ccccc2N)C(=O)O[C@@H]1C [Daptomycin] | 1.3
58 | CCn1cc(C(=O)O)c(=O)c2cc(F)c(N3CCN(C)CC3)cc21 [Pefloxacin Mesylate] | -0.54
59 | OCc1ccc(Cl)cc1Cl [2,4-dichlorobenzyl alcohol] | 0.04
60 | CN(C)CCC=C1c2ccccc2CCc2ccccc21 [Amitriptyline HCl] | -1.03
61 | COc1ccccc1OCC(O)CN1CCN(CC(=O)Nc2c(C)cccc2C)CC1 (centres undefined) [Ranolazine] | -0.21
62 | COc1cc(C(C)=O)ccc1OCCCN1CCC(c2noc3cc(F)ccc23)CC1 [Iloperidone] | -1.31
63 | Cc1ccc(Sc2ccccc2N2CCNCC2)c(C)c1 | 0.19
64 | Nc1ccc(S(=O)(=O)Nc2ccccn2)cc1 [Sulfapyridine] | -0.45
65 | CN1CC(=O)N2[C@H](c3ccc4c(c3)OCO4)c3[nH]c4ccccc4c3C[C@@H]2C1=O [Tadalafil] | 0.4
66 | CCOC(=O)C1=C[C@@H](OC(CC)CC)[C@H](NC(C)=O)[C@@H](N)C1 [Oseltamivir Phosphate] | -0.07
67 | O=C(c1ccc(OCCN2CCCCC2)cc1)c1c(-c2ccc(O)cc2)sc2cc(O)ccc12 [Raloxifene HCl] | -0.29
68 | N#CC(c1ccc(Cl)cc1)c1c(Cl)cc(-n2ncc(=O)[nH]c2=O)cc1Cl (centres undefined) [Diclazuril] | -0.02
69 | O=C1NCC2(CCN(CCc3ccccc3)CC2)O1 [Fenspiride HCl] | 1.03
70 | CCCN[C@H]1CCc2nc(N)sc2C1 [Pramipexole dihydrochloride] | -0.24
71 | O=C(O)c1ccccc1O [Salicylic acid] | -0.57
72 | CCCOc1ccc(C(=O)OCCN(CC)CC)cc1N [Proparacaine HCl] | -0.61
73 | CCOc1ccc2ccccc2c1C(=O)N[C@@H]1C(=O)N2[C@@H]1SC(C)(C)[C@@H]2C(=O)O [Nafcillin Sodium] | -0.19
74 | CC(C)(O/N=C(\C(=O)N[C@@H]1C(=O)N2C(C(=O)[O-])=C(C[n+]3ccccc3)CS[C@H]12)c1csc(N)n1)C(=O)O [Ceftazidime] | 0.34
